High-throughput results (PubChem)
mHTT-CaM PPI inh: mHTT-calmodulin interaction abrogation; P42858; AlphaScreen His-mHTT/GST-CaM binding, luminescence; inhibition, % at 15 µM; hit rate 3.6% among 190,000;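 further: 0% = both proteins with DMSO and 100% = one protein alone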
Pf apPOL block: Pf-apPOL DNA polymerase inhibition | Recombinant Pf-apPOL, molecular beacon fluorescence, 1.5 h | inhibition, % at 10 µM | hit rate 0.25% among 210,000
* = called active by the depositor; i = inactive; . = not tested or not shown; + = active, no number. Shown are actives, neighbours in structure and some others; about 3.6% of the full set was active somewhere. No stated cut-off is given here; in the data, active means inhibition above about 50%; inactive means the rest.

SMILES	mHTT-CaM PPI inh	Pf apPOL block
CN(C)/C=C1\C(=O)N(c2ccc([N+](=O)[O-])cc2)N=C1c1ccccc1	25	59*
Oc1c(C(Nc2cccc(C(F)(F)F)c2)c2ccccn2)ccc2cccnc12 (centres undefined)	99*	-114
CCCCC(=O)N1CCc2c(c(C(=O)NCc3ccc(F)cc3)nn2C)C1	47	-9
COc1cccc(C2CC(=O)C3=C(C2)Nc2ccccc2NC3c2ccc(C(F)(F)F)cc2)c1 (centres undefined)	53*	-13
CCc1csc2nc(C)c(NC(=O)c3ccccc3C)c(=O)n12	-4	-2
CC(=O)c1ccc(N=Cc2cc(Br)cc(Cl)c2O)cc1	5	46
O=C1/C(=C/c2cc([N+](=O)[O-])cc(Br)c2O)Sc2ccccc21	89*	-7
COc1ccccc1[C@H]1C(c2cccc(Cl)c2)=NN(c2ccccc2)[C@@H]1CO	66*	-9
CCC(=O)N1CCc2sc(S(=O)(=O)Nc3cccc(OC)c3)cc2C1	4	-2
Cc1c(C(=O)O)sc2ncn(CC(=O)Nc3cccc(C(F)(F)F)c3)c(=O)c12	3	-1
COc1ccccc1CNC(=O)CSc1nc2nc(C)c(Cc3ccccc3)c(C)n2n1	10	-2
COc1ccc(Cl)cc1NC(=O)NCCc1ccc(N(C)C)cc1	55*	-3
COc1ccccc1CC(=O)N1CCN(c2ncnc3c2CCC3)CC1	-4	-4
COc1ccc(C(=O)Nc2ccc(N3CC4CC(C3)c3cccc(=O)n3C4)c(C#N)c2)cc1 (centres undefined)	45	-6
CCCCC(=O)Nc1c(-c2cc(C)cc(C)c2)nc2ccccn12	8	0
COc1cc(C=Nc2ccc(Nc3ccccc3)cc2)cc(OC)c1OC	76*	-2
COc1cccc(C2=N/C(=C\c3ccco3)C(=O)O2)c1	4	61*
CCC(=O)N1CCN(c2nc(C)nc(C)c2Cc2c(F)cccc2Cl)CC1	10	-4
CCOc1ccccc1NC(=O)c1c(NCc2cccnc2)sc2c1CCC(C)C2 (centres undefined)	25	-18
COc1ccc(Nc2ncc3c(n2)CCN(Cc2ccc(F)cc2F)C3)c(OC)c1	7	4
Cc1cc([N+](=O)[O-])nn1CC(C)c1nc(-c2cccs2)no1 (centres undefined)	-9	.
NC(Cc1nc2cccnc2n1C1CC1)=NOC(=O)c1ccc(OC(F)(F)F)cc1	.	-4
Cc1cccc(C2SC(=O)NC3=C2C(=O)c2ccccc23)c1 (centres undefined)	22	1
Cc1ccc(OCC(=O)Nc2ccc(F)cc2)cc1	-12	2
CCOc1ccc(-c2cc(C)n3nc(C(=O)Nc4ccccc4C(F)(F)F)cc3n2)cc1	-13	0
SMILES	mHTT-CaM PPI inh	Pf apPOL block
Cc1ccc(C(=O)N2CC(=O)Nc3ccc(Br)cc3C2c2ccccc2)cc1C (centres undefined)	98*	-4
O=c1cc2oc3cc(O)c(O)cc3c(-c3ccccc3O)c-2cc1O	85*	i
CCCCC[C@@H](C)N1C[C@H](COCc2ccccc2)Oc2cc(N3CCC[C@@H]3CO)ccc2S1(=O)=O	24	-8
CNC(=O)c1ccc(Cl)cc1	.	-15
CCn1c2c(c3ccccc31)CN(C(=O)c1ccc(C#N)cc1)CC2	54*	-4
O=C1CCC(=O)N1c1ccc(Sc2ccc([N+](=O)[O-])cc2)cc1	5	-4
CCN(c1ccc(F)cc1)S(=O)(=O)c1ccc2[nH]cc(C(=O)NCCCOC)c(=O)c2c1	22	-8
COc1ccc(C=C2Oc3c4c(cc(C)c3C2=O)OCN(C2CC2)C4)cc1OC	1	-18
CC(=O)N1CCCN(C(=O)NC(C)(C)C)CC1	-1	-7
Fc1cccc(CN2CCc3nc(N4CCN(c5ccccc5F)CC4)ncc3C2)c1	3	3
CCCOc1ccc(-c2[nH]ncc2Oc2ccccc2)c(O)c1	80*	-4
COc1ccc(C2=CC(c3ccc(Cl)cc3)n3nnnc3N2)cc1 (centres undefined)	34	3
Cc1cc2c(Nc3ccc4c(c3)OCO4)ncnc2s1	4	1
O=C1NN(c2ccc(Cl)cc2)C(=O)/C1=C/c1cccc(Br)c1	95*	-5
O=C(NCc1ccc2c(c1)OCO2)c1cc2n(n1)CCCN(Cc1ccccc1)C2=O	4	4
N#Cc1c(-n2cccc2/C=N/O)sc2c1CCCC2	i	2
COc1ccc(-c2csc(NCc3ccccc3)n2)cc1	23	.
CC(=O)Oc1ccc2c(c1)OC(=Cc1ccccc1Br)C2=O	0	-6
CCOC(=O)CCC(=O)Nc1nc2c(s1)COCC2	-14	-1
Cc1nc(Cn2cccc2C(=O)Nc2ccc(C)c(Cl)c2)no1	-8	0
O=C(/C=C/c1ccco1)Nc1ccc(NC(=O)c2ccco2)cc1	30	-6
Fc1ccc(C2Nc3ccccc3C3C=CCC32)cc1 (centres undefined)	87*	16
COc1ccc(CN2COc3ccc4c(=O)c(-c5ccccc5OC)coc4c3C2)cc1OC	-2	-8
O=C1N=C(N2CCN(Cc3ccc(F)cc3)CC2)SC1=Cc1cccc(O)c1	1	-17
Cc1ccc(Nc2nc(-c3ccc(O)c(O)c3)cs2)nc1	79*	-4
SMILES	mHTT-CaM PPI inh	Pf apPOL block
Fc1ccc(-c2csc(Nc3ccc(Cl)cc3)n2)cc1	97*	-1
O=C(c1cccnc1N1CCNC(c2ccccc2)C1)N1CCC(Cc2ccccc2)CC1 (centres undefined)	73*	12
O=C(NCc1ccc(F)cc1)N1CCC2(CC1)Nc1cc(F)ccc1-n1cccc12	59*	2
O=C(c1ccc(C(F)(F)F)cc1)N1CCC(=O)N([C@H](COCc2ccc(C(F)(F)F)cc2)Cc2ccccc2)CC1	99*	-1
CCN(CC)c1ncc2c(n1)CCC(C(=O)Nc1ccc(OC)c(OC)c1)C2 (centres undefined)	30	-1
CCn1cc(C(=O)Nc2nc(C)cs2)c(=O)c2cc(OC)ccc21	2	-1
N#Cc1c(SCC(=O)C23CC4CC(CC(C4)C2)C3)sc2c(O)cc(=O)[nH]c12	1	.
CC(=O)c1ccc(NS(=O)(=O)c2ccc3[nH]c4c(c3c2)CCCC4)cc1	63*	-4
Cc1ccc(SC[C@H](CC(C)C)N2CCN(CCc3ccccc3)CCC2=O)cc1	80*	-6
COC(=O)CNC(=O)N1CCOc2ccc(C)cc21	2	-6
N#Cc1ccc(Oc2ccc(C(=O)Nc3ccccc3)cc2)cc1	-8	68*
CCCN(CCC)CC(O)COC1CC2CCC1(C)C2(C)C (centres undefined)	-6	4
Fc1cccc2c1NC(c1ccc(Br)cc1)C1CC=CC21 (centres undefined)	40	4
O=C(Nc1ccccc1)C1C(c2ccccc2)C1(Cl)Cl (centres undefined)	-33	-8
Cc1ccccc1N1CCN(Cc2cc3c(cc2[N+](=O)[O-])OCO3)CC1	19	3
O=C1C(c2cccnc2)N(c2ccc3c(c2)OCCO3)C(=O)CN1c1ccccc1 (centres undefined)	-4	-2
